Assay results taken from PubChem BioAssay AID1159580 (chemical genetic matrix, 2015).
Among all 5,500 compounds or so, about 2,000 (36%) were called active. Another 18% or so got no clear call; they are omitted. Rule as the data show it: active = normalized growth mostly below about 0.91 (no sharp cut-off); inconclusive = no clear call, values can overlap the other calls; inactive = mostly above about 0.92. The list shows a part of the results.

Assay: chemical genetic growth profiling, strain panel (AID 1159580);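 also: tested at 20 µM; growth read once vehicle control cultures reached saturation at 30 °C; 1 = growth at the plate median or of vehicle wells; lower values mean less growth of the strain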
Settings: growth OD

Measured: normalized growth

C[N+](C)(C)CC(O)CC(=O)O (stereo unspecified)
inactive: S. cerevisiae deletion strains, locus YKL009W, strain mrt4, active compounds read low 1.03 | S. cerevisiae deletion strains, locus YKL068W, active compounds read low 1 | S. cerevisiae deletion strains, locus YKL085W, strain MDH1 (second series), active compounds read low 1.02 | S. cerevisiae deletion strains, locus YKL085W, strain MDH1, active compounds read low 1.02 | S. cerevisiae deletion strains, locus YKL160W, strain elf1, active compounds read low 0.982 | S. cerevisiae deletion strains, locus YKL190W, strain CNB1, active compounds read low 1.01 | S. cerevisiae deletion strains, locus YKR001C, strain vps1, active compounds read low 0.993 | S. cerevisiae deletion strains, locus YKR026C, strain gcn3, active compounds read low 0.98 | S. cerevisiae deletion strains, locus YKR091W, strain srl3, active compounds read low 0.977 | S. cerevisiae deletion strains, locus YLL001W, strain dnm1, active compounds read low 0.975 | S. cerevisiae deletion strains, locus YLL026W, active compounds read low 0.991 | S. cerevisiae deletion strains, locus YLL041C, strain sdh2, active compounds read low 0.985 | S. cerevisiae deletion strains, locus YLR027C, strain aat2, active compounds read low 0.982 | S. cerevisiae deletion strains, locus YLR039C, strain RIC1, active compounds read low 1 | S. cerevisiae deletion strains, locus YLR058C, strain SHM2, active compounds read low 1.01 | S. cerevisiae deletion strains, locus YLR102C, strain apc9, active compounds read low 0.997 | S. cerevisiae deletion strains, locus YLR113W, strain HOG1, active compounds read low 0.994 | S. cerevisiae deletion strains, locus YLR221C, strain rsa3, active compounds read low 1.03 | S. cerevisiae deletion strains, locus YLR258W, strain gsy2, active compounds read low 0.981 | S. cerevisiae deletion strains, locus YLR262C, strain YPT6 (second series), active compounds read low 1.01 | S. cerevisiae deletion strains, locus YLR262C, strain YPT6, active compounds read low 1.02 | S. cerevisiae deletion strains, locus YLR268W, strain sec22, active compounds read low 0.992 | S. cerevisiae deletion strains, locus YLR320W, strain mms22, active compounds read low 0.978 | S. cerevisiae deletion strains, locus YLR330W, strain CHS5, active compounds read low 1.01 | S. cerevisiae deletion strains, locus YLR342W, strain FKS1 (second series), active compounds read low 0.996 | S. cerevisiae deletion strains, locus YLR342W, strain FKS1, active compounds read low 0.964 | S. cerevisiae deletion strains, locus YLR357W, strain rsc2, active compounds read low 0.988 | S. cerevisiae deletion strains, locus YLR370C, strain arc18, active compounds read low 0.973 | S. cerevisiae deletion strains, locus YLR371W, strain rom2, active compounds read low 0.999 | S. cerevisiae deletion strains, locus YLR384C, strain iki3, active compounds read low 0.967 | S. cerevisiae deletion strains, locus YLR418C, strain cdc73, active compounds read low 0.993 | S. cerevisiae deletion strains, locus YML016C, strain PPZ1, active compounds read low 1 | S. cerevisiae deletion strains, locus YML032C, strain rad52, active compounds read low 1 | S. cerevisiae deletion strains, locus YML120C, strain ndi1, active compounds read low 0.998 | S. cerevisiae deletion strains, locus YML124C, strain tub3, active compounds read low 1 | S. cerevisiae deletion strains, locus YMR058W, strain fet3, active compounds read low 0.991 | S. cerevisiae deletion strains, locus YMR078C, strain ctf18, active compounds read low 0.998 | S. cerevisiae deletion strains, locus YMR125W, strain sto1, active compounds read low 0.969 | S. cerevisiae deletion strains, locus YMR129W, active compounds read low 0.991 | S. cerevisiae deletion strains, locus YMR205C, strain PFK2, active compounds read low 0.989 | S. cerevisiae deletion strains, locus YMR223W, strain ubp8, active compounds read low 1.01 | S. cerevisiae deletion strains, locus YMR231W, strain pep5, active compounds read low 0.983 | S. cerevisiae deletion strains, locus YMR263W, strain SAP30, active compounds read low 1.01 | S. cerevisiae deletion strains, locus YMR307W, strain GAS1, active compounds read low 0.949 | S. cerevisiae deletion strains, locus YNL067W, strain RPL9B, active compounds read low 1 | S. cerevisiae deletion strains, locus YNL071W, strain lat1, active compounds read low 0.992 | S. cerevisiae deletion strains, locus YNL128W, strain TEP1, active compounds read low 1.01 | S. cerevisiae deletion strains, locus YNL153C, strain GIM3, active compounds read low 1.01 | S. cerevisiae deletion strains, locus YNL183C, strain NPR1, active compounds read low 0.922 | S. cerevisiae deletion strains, locus YNL209W, strain ssb2, active compounds read low 0.989 | S. cerevisiae deletion strains, locus YNL233W, strain BNI4, active compounds read low 1 | S. cerevisiae deletion strains, locus YNL248C, strain rpa49, active compounds read low 0.98 | S. cerevisiae deletion strains, locus YNL250W, strain rad50, active compounds read low 0.995 | S. cerevisiae deletion strains, locus YNL271C, strain bni1, active compounds read low 0.996 | S. cerevisiae deletion strains, locus YNL298W, strain CLA4, active compounds read low 0.984 | S. cerevisiae deletion strains, locus YNL307C, strain MCK1, active compounds read low 1.01 | S. cerevisiae deletion strains, locus YNL322C, strain KRE1 (second series), active compounds read low 0.963 | S. cerevisiae deletion strains, locus YNL322C, strain KRE1, active compounds read low 1 | S. cerevisiae deletion strains, locus YNR049C, strain mso1, active compounds read low 0.981 | S. cerevisiae deletion strains, locus YNR052C, strain pop2, active compounds read low 0.994 | S. cerevisiae deletion strains, locus YOL006C, strain TOP1, active compounds read low 1.03 | S. cerevisiae deletion strains, locus YOL012C, strain htz1 0.718 | S. cerevisiae deletion strains, locus YOL147C, strain pex11, active compounds read low 1.01 | S. cerevisiae deletion strains, locus YOR001W, strain rrp6, active compounds read low 0.999 | S. cerevisiae deletion strains, locus YOR061W, strain CKA2, active compounds read low 1.01 | S. cerevisiae deletion strains, locus YOR069W, strain VPS5, active compounds read low 1 | S. cerevisiae deletion strains, locus YOR070C, strain gyp1, active compounds read low 0.993 | S. cerevisiae deletion strains, locus YOR080W, strain dia2, active compounds read low 0.987 | S. cerevisiae deletion strains, locus YOR083W, strain WHI5, active compounds read low 0.989 | S. cerevisiae deletion strains, locus YOR106W, strain vam3, active compounds read low 0.968 | S. cerevisiae deletion strains, locus YOR136W, strain idh2, active compounds read low 0.991 | S. cerevisiae deletion strains, locus YOR144C, strain elg1, active compounds read low 1 | S. cerevisiae deletion strains, locus YOR184W, strain ser1, active compounds read low 1.01 | S. cerevisiae deletion strains, locus YOR231W, strain MKK1, active compounds read low 0.989 | S. cerevisiae deletion strains, locus YOR265W, strain rbl2, active compounds read low 0.996 | S. cerevisiae deletion strains, locus YOR270C, strain vph1, active compounds read low 1.01 | S. cerevisiae deletion strains, locus YOR290C, strain snf2, active compounds read low 0.977 | S. cerevisiae deletion strains, locus YOR316C, strain cot1, active compounds read low 1 | S. cerevisiae deletion strains, locus YPL051W, strain arl3, active compounds read low 0.982 | S. cerevisiae deletion strains, locus YPL055C, strain LGE1, active compounds read low 1.04 | S. cerevisiae deletion strains, locus YPL078C, strain atp4, active compounds read low 0.986 | S. cerevisiae deletion strains, locus YPL106C, strain sse1, active compounds read low 0.978 | S. cerevisiae deletion strains, locus YPL240C, strain hsp82, active compounds read low 1 | S. cerevisiae deletion strains, locus YPL241C, strain CIN2, active compounds read low 1 | S. cerevisiae deletion strains, locus YPL256C, strain CLN2, active compounds read low 0.983 | S. cerevisiae deletion strains, locus YPR119W, strain clb2, active compounds read low 0.988 | S. cerevisiae deletion strains, locus YPR141C, strain kar3, active compounds read low 0.995 | S. cerevisiae deletion strains, locus YPR163C, strain tif3, active compounds read low 0.994 | S. cerevisiae deletion strains, locus YPR167C, strain met16, active compounds read low 1 | S. cerevisiae deletion strains, strain wtn01, active compounds read low 0.989 | S. cerevisiae strains, strain wild type, active compounds read low 1.01
